Glyco luc inh – N-linked glycosylation inhibition; D54 ERlucT glycosylation luciferase reporter, 24 h; percent of 100 nM tunicamycin response; reporter increase, % at 12.5 µM; actives 0.23% (n = 360,000);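 active means mean luciferase reporter signal, scaled so untreated is 0 and the glycosylation-blocking control 100, at or above a set limit in every replicate; inconclusive means mean reaches the limit but not every replicate does; inactive means mean below the limit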;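 further: luciferase carries N-glycosylation sites so blocking glycosylation raises the light; 0% = median of neutral control wells and 100% = median of 100 nM tunicamycin wells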
NSD2 inh – blocks human histone methyltransferase NSD2 | O96028 | NSD2 peptide methylation, AlphaScreen, 120 min | inhibition, % at 12.5 µM | actives 0.54% (n = 310,000); in the data active means inhibition above about 50%
Casp6 inh – caspase-6 (human) enzyme inhibition | P55212 | purified caspase-6, Z-VEID-R110 cleavage fluorescence | AID 686996 | inhibition, % at 12.5 µM | actives 0.53% (n = 350,000);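 active means mean inhibition across replicates at least about 35%, with every replicate also reaching that limit, limit read from the data; inconclusive means only one of the two criteria met; inactive means neither criterion met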;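 further: 0% = median of neutral control wells and 100% = no fluorescence left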
CDK5 inh – inhibitors of human CDK5/p35 kinase; Recombinant CDK5/p35, ADP-Glo luminescence, 60 min; inhibition, % at 10 µM; actives 0.01% (n = 330,000); AID 488839;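 active means highest replicate inhibition of at least 50% and at least 75% of replicates reaching 50%; inconclusive means only one of the two criteria met; inactive means both criteria failed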;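 further: plate controls were DMSO neutral control for no effect and GW8510 at 10 µM for full effect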
Target sequence (Q00535 whole entry, looked up): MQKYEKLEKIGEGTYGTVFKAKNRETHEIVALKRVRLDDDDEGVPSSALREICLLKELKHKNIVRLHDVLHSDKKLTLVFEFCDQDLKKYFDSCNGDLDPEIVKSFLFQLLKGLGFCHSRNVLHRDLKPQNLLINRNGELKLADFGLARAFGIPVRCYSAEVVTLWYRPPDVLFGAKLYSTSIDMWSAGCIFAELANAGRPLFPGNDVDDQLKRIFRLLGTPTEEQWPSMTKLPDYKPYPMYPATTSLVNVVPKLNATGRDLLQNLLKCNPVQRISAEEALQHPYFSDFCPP
Target sequence (Q15078 whole entry, looked up): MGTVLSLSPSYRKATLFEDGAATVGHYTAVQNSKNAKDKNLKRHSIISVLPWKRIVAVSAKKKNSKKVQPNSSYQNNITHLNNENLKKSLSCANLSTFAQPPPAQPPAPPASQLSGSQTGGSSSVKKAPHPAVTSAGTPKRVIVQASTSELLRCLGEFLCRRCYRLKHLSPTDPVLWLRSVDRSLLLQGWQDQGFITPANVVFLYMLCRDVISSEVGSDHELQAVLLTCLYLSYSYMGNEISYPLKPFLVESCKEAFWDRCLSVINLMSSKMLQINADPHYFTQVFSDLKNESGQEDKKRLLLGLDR
ALR H2O2 inh – inhibitors of human sulfhydryl oxidase ALR; P55789; AID 485317; purified ALR, DTT oxidation, H2O2 HRP-luminol luminescence; actives 3.8% (n = 290,000); inhibition, % (no concentration beside the values);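 active means mean replicate inhibition above about 79%, with every replicate also reaching it, limit read from the data; inconclusive means only one of the two criteria met; inactive means mean below limit and not every replicate reaching it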
SUMO Mot1 rescue – SUMOylation pathway inhibition by Mot1-301 growth rescue | S. cerevisiae Mot1-301 growth rescue, ATP luminescence, 38.5C; percent above DMSO median, 100 means doubled | growth rescue, % at 18.8 µM | actives 1% (n = 320,000);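 active means every valid replicate shows activation above 250% relative to neutral control wells; inactive means the rest, any valid replicate at or below 250%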;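 further: OY570 slx delta 5 strain wells were the positive control but not used for scaling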
Active calls of the source: *; ? = inconclusive; nt = no result shown. Most compounds without a hit are left out; they make up all but 3.9% or so of the library.

SMILES	Glyco luc inh	NSD2 inh	Casp6 inh	CDK5 inh	ALR H2O2 inh	SUMO Mot1 rescue
CC1=CC(C)[C@H](/C=N/n2c(=O)[nH]c3c([nH]c4ccc(C)cc43)c2=O)C(C)C1 (some centres not stated)	60.1*	-4.8	2.1	2.4	5.6	120.2
CCC(=O)N1[C@@H]2c3ccc(C4=CCCC4)c(=O)n3C[C@@H]2[C@@H](CO)[C@@H]1C(=O)NCc1ccccc1	nt	nt	-6.2	nt	nt	nt
CC(C)NC(=O)N[C@@H]1CC[C@@H](CC(=O)NCc2ccc(Oc3ccccc3)cc2)O[C@@H]1CO	nt	nt	2.4	nt	nt	nt
COCCN(C(=O)CCC(=O)Nc1cc(C)on1)C(C(=O)NC1CCCC1)c1ccccc1C (configuration not stated)	-0.5	1.1	0.6	1.2	-1.5	-5.7
CN(Cc1ccon1)C(=O)c1ccc2nc(Cc3cccc(Cl)c3)oc2c1	-0.4	2.0	5.8	-0.8	-1.5	-4.0
CC1CCCN(C(=O)CSCC(=O)Nc2nc(-c3cccs3)cs2)C1 (configuration not stated)	2.2	nt	0.9	-0.9	5.6	19.6
Cc1noc(C)c1NC(=O)Nc1ccc2c(c1)CC(=O)N([C@@H](C)CO)C[C@H](C)[C@@H](CN(C)Cc1ccc(C(=O)Nc3ccccc3N)cc1)O2	nt	nt	0.7	nt	nt	nt
O=C(Nc1ccc(-c2n[nH]c(=S)o2)cc1)c1ccccc1Br	0.8	2.9	4.0	1.3	86.3*	10.2
CO[C@@H]1CN(C)C(=O)c2cc(NC(=O)C3CCOCC3)ccc2OC[C@@H](C)N(Cc2nccs2)C[C@H]1C	nt	nt	1.1	nt	nt	nt
CCN(CCCNC(=O)c1[nH]c(C)c(C(C)=O)c1C)c1cccc(C)c1	2.4	4.2	nt	-2.3	98.6*	-3.0
Cc1cc(Cl)ccc1N=c1ssnc1Cl	0.5	-0.7	nt	-0.1	10.6	127.9
CSc1ccc(NC(=O)NCCN2CCc3ccccc3C2)cc1	0.1	4.2	nt	0.9	97.8*	6.0
COC(=O)/C(=C\Nc1ccc(Oc2ccccc2OC(C)C)nc1)NC(=O)c1ccccc1	nt	nt	-1.2	nt	nt	nt
CC(=O)NS(=O)(=O)c1ccc(NC(=O)/C=C/c2cn(-c3ccccc3)nc2-c2ccccc2)cc1	0.0	15.5	12.2	0.1	98.1*	-30.1
CN(C)CC(=O)Nc1ccc2c(c1)[C@@H]1C[C@H](CC(=O)NCc3cc(F)ccc3F)O[C@H](CO)[C@@H]1O2	nt	nt	2.6	nt	nt	nt
CSc1cccc(NC(=O)c2ccco2)c1	-1.2	1.5	2.0	0.1	97.8*	-4.1
Nc1ccc2nc(-c3cccnc3)[nH]c2c1	2.4	3.9	nt	-2.1	99.7*	4.7
CCOc1ccc(NC(=O)N(C2CCCCCC2)C2CCN(C(C)=O)CC2)cc1	-3.8	nt	nt	-1.2	-59.9	218.1
C[C@@H]1CN([C@H](C)CO)C(=O)c2cc(-c3ccc(F)cc3)cnc2O[C@@H]1CN(C)C(=O)c1ccc(F)cc1	nt	nt	4.8	nt	nt	nt
CCCOC(=O)C(=O)NNc1ccccc1	2.6	nt	0.6	-1.8	100.2*	80.7
CCCCC(C)n1[nH]c(=O)c2c(C)cc(C)nc21 (configuration not stated)	0.5	nt	0.7	-0.9	29.3	-12.8
COc1ccccc1NC(=O)N1CCCCN2[C@H](CO)[C@H](c3ccc(-c4ccccc4)cc3)[C@@H]2C1	nt	nt	-0.4	nt	nt	nt
Cc1cc(S(=O)(=O)N2CCN(c3ccccc3O)CC2)c(C)s1	-0.6	nt	2.2	1.2	98.1*	14.5
CCN1CCCC1CNC(=O)CSCc1nc(-c2ccccc2C)oc1C (configuration not stated)	-1.6	5.7	nt	-0.8	99.7*	-4.3
Cc1cc(NCCOCCO)n2ncc(-c3ccc(Cl)cc3)c2n1	-12.9	-2.8	nt	0.9	98.2*	-2.6
Cc1sc(N)nc1-c1c(C)n(C)c2ccccc12	1.0	3.2	-0.6	0.4	99.1*	16.5
CC1CC(C)(C)NC(=S)N1CCCC(=O)N1CCN(c2ccc(F)cc2)CC1 (configuration not stated)	1.5	-0.6	nt	-0.2	82.9*	12.5
C[C@@H]1CCCCO[C@H](CN(C)C(=O)Nc2ccc3c(c2)OCO3)[C@H](C)CN([C@@H](C)CO)C(=O)c2cc(NS(C)(=O)=O)ccc2O1	nt	nt	-0.8	nt	nt	nt
CO[C@@H]1CN(C)C(=O)c2cc(NC(C)=O)ccc2OC[C@@H](C)N(Cc2ccccc2F)C[C@@H]1C	nt	nt	-0.1	nt	nt	nt
CSCCC(NS(=O)(=O)c1ccccc1F)C(=O)NCC(C)(C)N1CCOCC1 (configuration not stated)	0.0	-2.3	54.4*	-0.2	-11.9	-3.5
